TcdB GH inh: TcdB glycohydrolase inhibitors, primary screen, biochemical, single point, plate reader. Toxin B (Clostridioides difficile), P18177. TcdB glycohydrolase enzymatic assay. inhibition, % at 9.99 µM. actives 0.24% (n = 350,000); in the data active means inhibition above about 10%
FadD28 FP inh: inhibitors of FadD28 bisubstrate probe binding, primary screen, biochemical, fluorescence polarization, single point; Mycobacterium tuberculosis FadD28 fatty-acid-AMP ligase; inhibition, % at 12.5 µM; actives 0.22% (n = 360,000); AID 588549, 2011; in the data active means inhibition above about 8.5%, passing the limit was not always enough
Mtb BioA inh: M. tuberculosis BioA enzyme inhibitors, primary screen, biochemical, plate reader, single point, HTS | purified M. tuberculosis BioA enzyme | inhibition, % at 9.99 µM | actives 0.096% (n = 360,000) | AID 602481, 2012; in the data active means inhibition above about 40%
RecA splice inh: Mtb RecA intein splicing inhibitors, primary screen, biochemical, fluorescence, HTS | Protein RecA (Mycobacterium tuberculosis (strain ATCC 25618 / H37Rv)), P9WHJ3 | cell-free RecA intein splicing | inhibition, % (test concentration not listed) | actives 0.75% (n = 290,000); in the data active means inhibition above about 30%;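 further: 0% = vehicle wells and 100% = reference inhibitor control wells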
Rv3671c protease: Rv3671c serine protease inhibitors, primary screen, biochemical, fluorescence polarization, M. tuberculosis H37Rv; inhibition, % at 5.96 µM; P9WHR9; actives 0.048% (n = 320,000); in the data active means inhibition above about 38%;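 further: extracellular domain of Rv3671c used as enzyme; 0% = enzyme with DMSO and 100% = no enzyme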
Target sequence (P9WHR9 whole entry, looked up, the tested form may be a part): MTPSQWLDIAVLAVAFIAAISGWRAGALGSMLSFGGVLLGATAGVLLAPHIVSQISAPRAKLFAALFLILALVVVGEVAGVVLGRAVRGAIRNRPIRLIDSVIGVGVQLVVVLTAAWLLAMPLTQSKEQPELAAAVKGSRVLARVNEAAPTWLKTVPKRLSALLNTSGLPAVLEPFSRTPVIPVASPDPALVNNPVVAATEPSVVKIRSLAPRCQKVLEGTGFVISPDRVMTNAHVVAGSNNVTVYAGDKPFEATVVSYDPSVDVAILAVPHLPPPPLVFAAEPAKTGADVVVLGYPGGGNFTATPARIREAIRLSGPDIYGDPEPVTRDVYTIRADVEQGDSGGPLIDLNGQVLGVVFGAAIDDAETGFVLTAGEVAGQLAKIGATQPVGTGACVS
Mtb UGM inh: M. tuberculosis UGM enzyme inhibitors, primary screen, biochemical, fluorescence polarization, single point; inhibition, % at 10 µM; purified UGM, fluorescence polarization probe displacement; actives 0.06% (n = 320,000); in the data active means inhibition above about 10%, passing the limit was not always enough
* = called active by the depositor; · = not tested or not shown; ! = not confirmed by another sample. Hits are enriched below; roughly 0.9% of the tested compounds scored in any of these assays.

SMILES	TcdB GH inh	FadD28 FP inh	Mtb BioA inh	RecA splice inh	Rv3671c protease	Mtb UGM inh
COc1ccc2c3c([nH]c2c1)[C@H](CO)N(C(=O)c1cnccn1)CC31CN(S(=O)(=O)c2ccccc2)C1	-2.2	·	·	·	·	·
COc1cc(/C=N/NC(N)=S)ccc1OCc1ccc(C)cc1	1.8	15.8*	·	3.2	-6.5	-1.2
O=C(CCCN1C(=O)S/C(=C\C=C\c2ccccc2)C1=O)Nc1ccc(C(=O)O)cc1	0.3	·	-0.3	30.3*	-35.4	0.7
C[C@H](O)C#Cc1ccc2c(c1)O[C@@H](CN(C)C(=O)c1ccccc1)[C@@H](C)CN([C@@H](C)CO)S2(=O)=O	-0.3	·	2.0	·	·	·
O=C(N/N=C/c1ccco1)c1cccc(S(=O)(=O)Nc2ccccc2Cl)c1	·	-1.7	·	1.3	-7.0	1.9
O=S(=O)(Nc1ccc2cn[nH]c2c1)c1ccc(C(F)(F)F)cc1	2.2	-4.0	2.9	·	-2.9	0.3
O=C(O)CN1C(=O)/C(=C\c2ccc(OC(=O)c3ccco3)cc2)SC1=S	1.6	2.0	-5.7	30.3*	-1.3	-1.2
CCc1c(O)nc(SCC(=O)Nc2nc3ccccc3s2)n(C2CCCCC2)c1=O	0.9	12.5*	1.4	4.0	2.8	2.1
C[C@H](CO)N1C[C@H](C)[C@H](CN(C)C(=O)Nc2ccc3c(c2)OCO3)Oc2ccc(NC(=O)Cc3ccccc3)cc2C1=O	-0.2	·	2.2	·	·	·
CCCNC(=O)C[C@@H]1CC[C@H]2[C@@H](COC[C@@H](O)CN2C(=O)Nc2cccc(Cl)c2)O1	-0.6	·	0.0	·	·	·
CC1=NN(c2ccc([N+](=O)[O-])cc2)C(=O)C1	1.1	13.8*	1.2	·	·	·
C[C@H](CO)N1C[C@H](C)[C@@H](CN(C)C(=O)Nc2ccc(C(F)(F)F)cc2)Oc2ccc(NC(=O)C3CCCCC3)cc2C1=O	13.5*!	-1.1	0.5	·	-10.5	0.7
CCN(CC)S(=O)(=O)c1cc(C(=O)OCC(=O)Nc2cccc(Br)c2)ccc1F	·	56.1*	·	0.0	-59.2	2.4
CCN(c1ccc(NC(=O)CSc2ccc3c(c2)OCCO3)cc1)C(C)C	-9.5	47.2*	-0.8	·	2.5	-4.8
COc1ccc2nc(NNC(=O)C3COc4ccccc4O3)sc2c1 (stereo not given)	39.4*	-2.6	0.2	-3.5	6.1	-0.4
CN1CCN(C(=O)C[C@H]2CC[C@H]3[C@@H](COC[C@@H](O)CN3C(=O)Nc3ccc(Cl)cc3)O2)CC1	-2.2	·	0.1	·	·	·
O=C(O)c1cc(-c2ccc(/C=C3\NC(=O)N(c4ccc(Cl)cc4)C3=O)o2)ccc1Cl	-1.5	10.3*	·	-36.9	4.6	1.4
Oc1ccccc1-c1cnc2cccnn12	46.6*	-0.9	1.3	·	·	·
Oc1ccc(/C=N/N2CCN(c3ccccn3)CC2)cc1	13.0*	-0.4	-2.3	-3.7	9.4	1.3
CC1=NN(c2cccc(Cl)c2)C(=O)C1	-0.1	1.4	-0.5	94.4*	-182.1	1.2
O=C(CN1C(=O)NC2(CCCC2)C1=O)OCc1ccc(Cl)cc1Cl	0.0	-3.3	0.9	-1.0	-5.9	2.7
CC(C)NC(=O)N1CC2(C1)[C@H](c1ccccc1)[C@@H](CO)N2C(=O)C1CC1	0.5	·	·	·	·	·
COc1cccc2c1C(=O)c1c(O)c3c(c(O)c1C2=O)CC(O)(C(C)=O)CC3OC1CC(N(C)C)C(O)C(C)O1 (stereo not given)	-24.3	60.2*	·	·	·	·
CC(=O)N(C)C[C@H]1Oc2cc(-c3ccccc3F)ccc2S(=O)(=O)N([C@H](C)CO)C[C@@H]1C	-0.3	·	0.4	·	·	·
O=C(Nc1ccc(N2CCOCC2)c(Cl)c1)c1ccc2c(c1)OCCO2	21.0*	0.6	-0.8	0.6	-6.0	3.9
SMILES	TcdB GH inh	FadD28 FP inh	Mtb BioA inh	RecA splice inh	Rv3671c protease	Mtb UGM inh
Cc1ccnc(NS(=O)(=O)c2ccc(NC(=O)COc3ccccc3)cc2)n1	-0.4	-0.1	·	-0.9	0.2	-0.7
COc1ccccc1-n1c(CCC(=O)O)ccc1-c1ccccc1	10.6*	-2.5	2.3	4.9	-3.1	2.1
CC1C(=O)C(C)C(c2ccc([N+](=O)[O-])cc2)NC1c1ccc([N+](=O)[O-])cc1 (stereo not given)	18.1*	-0.7	·	-2.7	-0.5	0.3
O=C1Nc2ccccc2C12OCCS2 (stereo not given)	·	·	·	0.2	3.1	0.0
O=C(C[C@H]1C=C[C@@H](NC(=O)c2ccc3c(c2)OCO3)[C@@H](CO)O1)NCc1ccc(Oc2ccccc2)cc1	0.4	·	·	·	·	·
O=C(NC(=S)Nn1cnnc1)c1ccccc1Cl	1.5	0.0	·	-1.7	4.7	13.2*
COc1ccc2[nH]c3c(=O)n(CCCCC(=O)NCCN4CCCC4)c(=S)[nH]c3c2c1	11.0*	-2.4	-0.4	-2.1	-0.5	-1.1
COCc1[nH]nc2c1C(c1ccnc3ccccc13)C(C#N)=C(N)O2 (stereo not given)	·	-2.8	0.1	7.3	0.6	-1.1
CCc1ccccc1NC(=S)N(Cc1ccc(C(=O)O)cc1)Cc1ccc(OC)c(OC)c1	13.2*	-1.1	0.3	-1.5	-1.8	-2.8
O=C(O)c1cc(S(=O)(=O)Nc2ccc3cn[nH]c3c2)ccc1Cl	10.3*	-0.2	0.1	·	2.3	3.6
COc1ccc(-n2c(O)c(/C=C3\C=Nc4ccc(Br)cc43)c(=O)[nH]c2=O)c(OC)c1	0.8	3.5	-0.2	-1.6	-6.4	-1.4
CCN(C(=O)COC(=O)c1cc(Cl)ccc1OC)c1c(N)n(Cc2ccccc2)c(=O)[nH]c1=O	2.5	-0.1	-1.6	·	0.5	12.2*
CCN(CC)c1ccc2cc(S(=O)(=O)c3ccc(C)cc3)c(=O)oc2c1	·	-3.2	·	-73.2	-7.0	30.1*
N#Cc1ccc(-c2ccc3c(c2)[C@@H]2[C@@H](CCN2C(=O)C2CCC2)[C@H](CO)N3)cc1	-0.3	·	·	·	·	·
CCOC(=O)/C=c1\s/c(=C(\C#N)C(=O)NC)n(-c2ccccc2)c1=O	·	-0.5	-0.2	-0.8	-14.1	7.2
Cc1noc(NS(=O)(=O)c2ccc(NC(=O)/C=C/c3ccc(C(C)C)cc3)cc2)c1C	0.4	25.9*	0.3	5.5	-5.6	3.1
COc1ccc2c3c(n(C)c2c1)[C@@H](CO)N(Cc1ccncc1)CC31CCN(C(=O)C2CCCC2)CC1	-0.9	·	·	·	·	·
CO[C@H]1CN(C)C(=O)c2ccc(NS(=O)(=O)c3cn(C)cn3)cc2OC[C@@H](C)N(C)C[C@H]1C	-0.5	·	-1.0	·	·	·
CCN1CCN(Cc2ccc(NC(=O)c3cc(NC(=O)c4cc(-c5ccc(OC)cc5)n[nH]4)cc(OC)c3)cc2C(F)(F)F)CC1	1.5	66.7*	-0.5	18.7	-210.4	1.3
C[C@@H]1CN([C@@H](C)CO)S(=O)(=O)c2ccc(C3=CCCCC3)cc2O[C@H]1CN(C)S(=O)(=O)c1ccc(F)cc1	0.3	·	-0.1	·	·	·

Compound activity (PubChem BioAssay)
